The panel holds about 79,000 compounds, 15% with a hit somewhere; the sample as a whole holds those more often. Values without a mark were called inactive. Activity calls are given as the source filed them. No stated cut-off is given here; in the data, active means growth inhibition above about 70%; inactive means the rest.
Experiments:
[1] = NCI Yeast Anticancer Drug Screen. Data for the rad50 strain (AID 155);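 further: 0% = growth of vehicle-only cultures of the same strain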; settings: S. cerevisiae rad50 strain growth inhibition, stronger effect = higher value
In short: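 DNA repair mutant yeast, compound exposure, growth read-out; inhibition is taken relative to vehicle.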

[2] = NCI Yeast Anticancer Drug Screen. Data for the mec2-1 strain (AID 157); settings: S. cerevisiae mec2-1 strain, stronger effect = higher value
In short: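 Using mec2-1 yeast: add compound, measure growth, express inhibition versus vehicle-treated cultures.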

[3] = NCI Yeast Anticancer Drug Screen. Data for the sgs1 mgt1 strain (AID 161);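 further: 0% = growth of cultures given vehicle only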; settings: S. cerevisiae sgs1 mgt1 strain, stronger effect = higher value
In short: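 This yeast growth screen uses a strain with defined DNA-repair lesions; compound-treated growth is compared with vehicle-treated growth.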

[4] = NCI Yeast Anticancer Drug Screen. Data for the cln2 rad14 strain (AID 165);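 further: 0% = growth equal to vehicle treated cultures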; settings: S. cerevisiae cln2 rad14 strain, stronger effect = higher value
In short: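 Yeast strain cln2 rad14, bearing defects in cell cycle control and DNA repair, serves as the test system; values reflect growth inhibition compared with vehicle.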

[5] = NCI Yeast Anticancer Drug Screen. Data for the bub3 strain (AID 167); settings: S. cerevisiae bub3 mutant strain, stronger effect = higher value
In short: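 In this screen, a yeast mutant lacking normal mitotic checkpoint function is challenged with compound. Relative growth versus vehicle gives the inhibition value.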

[6] = NCI Yeast Anticancer Drug Screen. Data for the mlh1 rad18 strain (AID 175); settings: S. cerevisiae mlh1 rad18 strain growth inhibition, stronger effect = higher value
In short: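 Steps: expose repair-defective yeast to compound; measure growth; express inhibition against vehicle-treated controls.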

[7] = at 5.0 µM (retest, dose inferred, filed as 0.5)
[8] = at 50.0 µM (retest, dose inferred, filed as 5.0)

| Structure (SMILES) | growth inhibition [1, 7] [%] | growth inhibition [1, 8] | growth inhibition ([1]; at 50.0 µM) | growth inhibition [2, 7] [%] | growth inhibition [2, 8] | growth inhibition ([2]; at 50.0 µM) | growth inhibition [3, 7] | growth inhibition [3, 8] | growth inhibition ([3]; at 50.0 µM) | growth inhibition [4, 7] [%] | growth inhibition [4, 8] | growth inhibition ([4]; at 50.0 µM) | growth inhibition [5, 7] [%] | growth inhibition [5, 8] | growth inhibition ([5]; at 50.0 µM) | growth inhibition [6, 7] | growth inhibition [6, 8] | growth inhibition ([6]; at 50.0 µM) |
| --- | --- | --- | --- | --- | --- | --- | --- | --- | --- | --- | --- | --- | --- | --- | --- | --- | --- | --- |
| CCOC(=O)c1cnccc1CC1(C#N)c2ccccc2C=CN1C(=O)c1ccccc1 (stereo not given) | 5 | 67% | 86.7% (active) | -2 | 83% (active) | 83.5% (active) | 4% | 67% | 93.2% (active) | -7 | 68% | 52.2% | 6 | 71% (active) | 75% (active) | 3% | 67% | 89.2% (active) |
| ClC(Cl)=C1C(=C(Cl)Cl)C(Cl)(Cl)C1(Cl)Cl | 51 | 98% (active) | 88.2% (active) | 14 | 99% (active) | 92.6% (active) | 70% (active) | 99% (active) | 92% (active) | 55 | 97% (active) | 92.7% (active) | 56 | 98% (active) | 91.2% (active) | 74% (active) | 98% (active) | 88.2% (active) |
| O=C(Nc1ccc(Cl)cc1)Nc1cc(Cl)ccc1O | -2 | 22% | 93% (active) | 0 | 35% | 96.2% (active) | -1% | 28% | 90.3% (active) | -8 | 27% | 94% (active) | -4 | 19% | 96.5% (active) | -3% | 30% | 97.5% (active) |
| CCc1cc(C)cc(NC(=O)OC2CCCCC2C)c1 (stereo not given) | 42 | 66% | 90.2% (active) | 35 | 49% | 91% (active) | 35% | 92% (active) | 91.2% (active) | 20 | 69% | 89.1% (active) | 37 | 85% (active) | 91.3% (active) | 38% | 72% (active) | 90.4% (active) |
| COc1ccc(C=O)cc1C[P+](c1ccccc1)(c1ccccc1)c1ccccc1 | 46 | 97% (active) | 98% (active) | 38 | 99% (active) | 97.6% (active) | 51% | 99% (active) | 98.4% (active) | 13 | 94% (active) | 98.3% (active) | 54 | 98% (active) | 97.5% (active) | 39% | 94% (active) | 97.9% (active) |
